# This is a sample that favours compounds with a hit; in the whole collection about 3.3% have one here.
# Calb FLC – affects C. albicans growth with fluconazole. 300,000 tested, 0.57% active. AID 1979. growth inhibition, % (concentration not given with the values). C. albicans CaCi-2 (fluconazole-resistant clinical isolate) + fluconazole, Alamar Blue growth, 48 h;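 active = growth inhibition above about 58% in most replicates, limit read from the data, passing the limit was not always enough; inconclusive = exactly half the replicates above a set limit; inactive = most replicates below a set limit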;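 note: all wells also contain fluconazole at 8 µg/ml as a sub-toxic cotreatment; 0% = median of DMSO wells and 100% = median of geldanamycin control wells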
# Efflux pump mplx – blocks antifungal efflux pumps in multiplex yeast assay | S. cerevisiae Candida pump triplex, Nile Red efflux | 330,000 tested, 0.44% active | inhibition, % at 10 µM | AID 485275;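 active = plate passing quality check with inhibition over a set limit, or well fluorescence over plate mean plus 4 SD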;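 note: Nile Red retained in pooled yeast measured as flow cytometry median fluorescence; 0% = buffer negative control and 100% = Enniatin B positive control; higher means more Nile Red kept so more efflux inhibition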
# H9c2 protect – myocardial damage modulation in H9c2 cells. protection from H2O2 cell death, % at 20 µM. AID 588492. H9c2 cardiomyocytes, H2O2 injury protection, ATPLite, 2 h. 360,000 tested, 0.63% active;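 active = compounds giving at least 50% protection of heart cells from peroxide-induced death in the single-dose screen, raw or plate-pattern-corrected value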;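 note: 0% = DMSO wells with peroxide and 100% = DMSO wells without peroxide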
# KCC2 mod – modulates chloride dependent transport by human KCC2 | Q9H2X9 | KCC2 cells, thallium flux FluoZin-2 fluorescence | B-score of Tl+ flux slope (higher = more flux/activation; lower = inhibition) at 10 µM | 190,000 tested, 2.2% active;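 active = thallium flux slope and its plate-corrected score both differing from the plate sample mean at a set confidence after two filtering rounds, in either direction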;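 note: slope of fluorescence scaled to starting intensity during 10 to 20 s after thallium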
# PHOSPHO1 block – blocks human PHOSPHO1 phosphatase activity; Q8TCT1; recombinant PHOSPHO1, absorbance phosphatase assay; inhibition, % at 13.3 µM; 290,000 tested, 1.1% active; AID 1565; in the data active = inhibition above about 60%
# Target sequence (Q8TCT1 whole entry, looked up): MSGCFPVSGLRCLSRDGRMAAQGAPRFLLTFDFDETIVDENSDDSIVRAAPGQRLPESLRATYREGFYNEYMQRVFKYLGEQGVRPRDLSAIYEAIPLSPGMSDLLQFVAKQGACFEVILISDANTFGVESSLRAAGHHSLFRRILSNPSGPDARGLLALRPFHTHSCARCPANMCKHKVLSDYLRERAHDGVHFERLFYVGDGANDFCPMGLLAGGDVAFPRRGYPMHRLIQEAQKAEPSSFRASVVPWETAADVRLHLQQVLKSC
# * hit, by the source's call; u = inconclusive; x = not tested or not shown.
SMILES,Calb FLC,Efflux pump mplx,H9c2 protect,KCC2 mod,PHOSPHO1 block
O=C(CC(c1ccccc1)c1ccccc1)N1CCN(c2ccccn2)CC1,17,0,-8,-0.44,66*
C[C@@H]1CN([C@H](C)CO)C(=O)c2cc(NC(=O)c3ccncc3)ccc2O[C@@H]1CN(C)C(=O)Nc1ccccc1,x,0,0,x,x
COc1cccc(NC(=O)CCS(=O)(=O)c2ccc3c(c2)oc(=O)n3C)c1,-1,0,6,x,28
Oc1c(C(Nc2ccccn2)c2ccccn2)ccc2cccnc12 (centres undefined),3,0,31,-1,31
O=C(NC(=S)N1CCCCC1)C12CC3CC(CC(C3)C1)C2,5,0,-2,35*,84*
Cn1c(=O)n(C)c2cc([N+](=O)[O-])c(N3CCN(C(=O)c4ccc(F)cc4)CC3)cc21,-13,0,-14,-0.23,60*
O=C(NCCN1CCN(c2ccccc2)CC1)c1cccn2c(=O)c3ccccc3nc12,-2,0,19,-1.2,-19
O=C(NO)c1ccc(C(=O)N(C2CCCCC2)C2CCCCC2)cc1,45,0,81*,0.34,-36
Cc1cccc(NC2=Nc3ccccc3N3C2=Nc2c(c(C)nn2-c2ccccc2)C3c2ccc(O)c(O)c2)c1 (centres undefined),-12,0,22,0.69,-4
O=C(Cc1cccc(NC(=O)C2CCN(C(=O)C3CC3)CC2)c1)Nc1cccc(C(=O)N2CCCCC2)c1,x,x,4,x,x
Cc1ccc(CNC(=O)CCSCc2cccc(F)c2)cc1,-6,0,1,x,25
CC1CCC(NC(=O)C2CCC(CNS(=O)(=O)c3cccc4cccnc34)CC2)CC1 (centres undefined),-12,0,-2,x,42
Cc1ccccc1CN(C)CC(=O)Nc1cccc(S(=O)(=O)N(C)c2ccccc2)c1,9,0,-13,-1.1,62*
COc1ccc(/C=N/n2c(-c3cc(C)[nH]n3)n[nH]c2=S)cc1,-15,0,3,0.13,0
O=C(Cc1ccccc1)NC(=S)Nc1cccc(C(F)(F)F)c1,29,0,-25,6*,26
O=C(O)Cn1cc(C(=S)N2CCOCC2)c2ccccc21,-6,0,-2,x,88*
Cc1nn(C)c(C(=O)NNC(=S)Nc2ccc(F)cc2)c1[N+](=O)[O-],17,0,-1,0.65,57
CCc1nc2ccccc2c(C(=O)OCc2nc3ccccc3c(=O)[nH]2)c1C,x,0,56*,x,x
CCCCCCCCn1c2c(c(=N)c3ccccc31)CCC2,u,x,-23,-0.77,3
Cc1cc(SCC(=O)N/N=C/c2ccc(O)c(O)c2O)c(C)cc1Br,107*,0,41,-0.77,-1
CCOc1ccc(-n2c(-c3ccc(OC)cc3)c[n+]3c2CCCCC3)cc1,110*,0,-4,0.97,4
Cc1cccc(-c2ocnc2C(=O)Nc2ncc(C)s2)c1,x,x,20,x,x
Cc1ccc(C2CC(=O)N3CN(c4ccc(Br)cc4)CSC3=C2C#N)o1 (centres undefined),-14,0,3,x,93*
Cc1nc2ccccn2c1C(=O)N/N=C/c1ccc([N+](=O)[O-])o1,100*,0,9,1.2,36
CCOc1ccc(NC(=O)NNC(=O)c2cc3ccccc3cc2O)cc1,86*,0,12,x,24
SMILES,Calb FLC,Efflux pump mplx,H9c2 protect,KCC2 mod,PHOSPHO1 block
Cc1ccc(SCC(=O)Nc2cc([N+](=O)[O-])ccc2O)cc1,87*,0,-18,-3.5,41
Cc1ccc(C2CC(=O)N3CN(Cc4ccco4)CSC3=C2C#N)cc1 (centres undefined),34,0,2,1.3,76*
Cn1c2c(sc1=O)CCC2,x,x,-1,x,x
CCc1nnc(NC(=O)CSc2ncc(-c3ccccc3)n2C)s1,86*,0,1,-1.2,23
O=C(COC(=O)Cc1n[nH]c(=O)c2ccccc12)Nc1ncc(Cl)cc1Cl,x,0,67*,x,x
CCN(CC)CC(=O)Nc1ccc(C)cc1C(=O)c1ccccc1,-20,0,-2,-0.68,-5
CC[C@]12c3[nH]c4ccc(OC)cc4c3CCN1C(=O)C(CC(=O)NCCc1ccccn1)C[C@@H]2C(=O)N1CCN(C(=O)C2CC2)CC1 (some centres undefined),x,0,12,x,x
COc1cc([N+](=O)[O-])cc(/C=C2/SC(=S)N(Cc3ccccc3)C2=O)c1O,u,3.0*,-21,x,-2
COc1cc(CCCN2C(N)=NC[C@H]2Cc2ccc(O)cc2)cc(OC)c1OC,2,0,18,0.69,20
CC1=CC(C)(C)n2c(O)c(N=NC(N)=S)c3c(C)c(C)cc1c32,4,0,-5,0.17,-10
O=C(NNC(=O)c1cc(-c2ccncc2)nc2ccccc12)c1ccccc1O,86*,0,48,x,x
